Pf apPOL inh – Pf-apPOL inhibitors, biochemical, fluorescence; Plasmodium falciparum apicoplast DNA polymerase (apPOL); Recombinant Pf-apPOL, molecular beacon fluorescence, 1.5 h; inhibition, % at 10 µM; 210,000 compounds, 0.25% hits; AID 1794808, 2022
mHTT-CaM PPI inh – mutant huntingtin-calmodulin interaction inhibitors – biochemical, AlphaScreen, primary screen; inhibition, % at 15 µM; 190,000 compounds, 3.6% hits; P42858; AlphaScreen His-mHTT/GST-CaM binding, luminescence; AID 1671202, 2021;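 note: 0% = both proteins with DMSO and 100% = one protein alone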
* = called active by the depositor. A selection: hits, their analogues and other compounds. The true share with any hit is near 3.6%. Cut-off read from the data, not from the text of the source: active = inhibition above about 50%; inactive = the rest.

What do the screens show for `Cc1cc(C)c(NC(=O)c2c(C)cc(C)cc2C)c(C)c1`?
Pf apPOL inh: -2; mHTT-CaM PPI inh: -1

How did CC1(C)CC(=O)C2=C(C1)NC1=C(C(=O)c3ccccc31)C2c1cc(Br)ccc1O (stereo not drawn) do in these assays?
Pf apPOL inh: 2; mHTT-CaM PPI inh: 56*

Results for CN(C)c1ccc(-c2noc(-c3ccc(Br)cc3)n2)cc1 ?
Pf apPOL inh: -1; mHTT-CaM PPI inh: 79*

What do the screens show for `C=CCc1c(C)c(C#N)c2nc3ccccc3n2c1NCCc1ccccc1`?
Pf apPOL inh: -71; mHTT-CaM PPI inh: -63

What do the screens show for `CC1(C)CC(=O)C2=C(C1)OC(N)=C(C#N)C2c1ccc(Br)cc1` (stereo not drawn)?
Pf apPOL inh: -5; mHTT-CaM PPI inh: 4

What do the screens show for `COc1ccccc1C(=O)Nc1c2c(nn1-c1cccc(Cl)c1)CS(=O)C2` (stereo not drawn)?
Pf apPOL inh: -1; mHTT-CaM PPI inh: 0

What do the screens show for `O=[N+]([O-])c1cccc(S(=O)(=O)C=C(Cl)Cl)c1`?
mHTT-CaM PPI inh: 63*

Results for COC(=O)c1n[nH]nc1[N+](=O)[O-] ?
mHTT-CaM PPI inh: -1

Results for O=C(NCC1CCCO1)c1cc2n(n1)C(C(F)(F)F)CC(c1ccco1)N2 (stereo not drawn) ?
Pf apPOL inh: -2; mHTT-CaM PPI inh: -4

What do the screens show for `Cc1ccc(NC(NC(=O)c2cccs2)C(=O)c2ccccc2)cc1C` (stereo not drawn)?
Pf apPOL inh: -1; mHTT-CaM PPI inh: -3

How did CCN1CCN(C(=O)Cn2c(Cc3ccccc3)nc3cc(C)c(C)cc32)CC1 do in these assays?
Pf apPOL inh: 5; mHTT-CaM PPI inh: 10

How did O=C(O)C1CCN(C(=O)c2cccc(Cl)c2)CC1 do in these assays?
Pf apPOL inh: -1; mHTT-CaM PPI inh: 3

Results for CC1C(=O)N(Cc2cn(Cc3ccco3)nn2)CCS(=O)(=O)N1Cc1ccc(-c2ccncc2)cc1 (stereo not drawn) ?
Pf apPOL inh: 9; mHTT-CaM PPI inh: 30

Results for O=C(CN1N=C(c2ccc(Cl)cc2)CCC1=O)NCCN1CCN(Cc2ccccc2)CC1 ?
Pf apPOL inh: -10; mHTT-CaM PPI inh: 12

Results for COc1ccc(C)cc1NC(=O)C1C2C=CC(C2)C1C(=O)O (stereo not drawn) ?
Pf apPOL inh: -4; mHTT-CaM PPI inh: 1

How did Cc1nc2c(C(=O)NC3CCCC3)cnn2c(C)c1Cc1cccc(Br)c1 do in these assays?
Pf apPOL inh: 0; mHTT-CaM PPI inh: 10

How did O=C(CN1C(=O)c2ccccc2S1(=O)=O)N1CCCCC1 do in these assays?
Pf apPOL inh: -2; mHTT-CaM PPI inh: 1

How did COc1ccc(C2CC(=O)Oc3cc(OC)c(OC)c(OC)c32)cc1 (stereo not drawn) do in these assays?
Pf apPOL inh: -1; mHTT-CaM PPI inh: 2

How did CC(=O)Nc1ccc(-c2noc(C3CCCN(C(=O)c4cc5ccccc5[nH]4)C3)n2)cc1 (stereo not drawn) do in these assays?
Pf apPOL inh: -2; mHTT-CaM PPI inh: -4

What do the screens show for `O=C1NN(c2ccccc2)C(=O)/C1=C\c1ccco1`?
mHTT-CaM PPI inh: 8

Results for O=C1CC(c2c[nH]c3ccccc23)C(=O)N1c1ccc(O)cc1 (stereo not drawn) ?
Pf apPOL inh: -4; mHTT-CaM PPI inh: 77*

Results for Cc1cc2nn(-c3ccccc3)nc2cc1N ?
Pf apPOL inh: -2; mHTT-CaM PPI inh: 30

What do the screens show for `O=C1NN(c2ccc(Cl)c(Cl)c2)C(=O)/C1=C/c1ccc(-c2ccc3c(c2)COC3=O)o1`?
Pf apPOL inh: 56*; mHTT-CaM PPI inh: 60*

How did CC(=O)c1cccc(NS(=O)(=O)c2cccc(C(=O)Nc3ccccc3[N+](=O)[O-])c2)c1 do in these assays?
Pf apPOL inh: -6; mHTT-CaM PPI inh: 26

How did Cc1cccc(C2CCCN2C(=O)NC2CCCC2)c1 (stereo not drawn) do in these assays?
Pf apPOL inh: -1; mHTT-CaM PPI inh: -4

How did CCc1cc(-c2n[nH]c(C)c2Oc2ccc(F)cc2)c(O)cc1O do in these assays?
Pf apPOL inh: 8; mHTT-CaM PPI inh: 100*

How did O=c1/c(=C/c2ccco2)sc2n1CN(c1cccc([N+](=O)[O-])c1)CN=2 do in these assays?
Pf apPOL inh: -9; mHTT-CaM PPI inh: 7

What do the screens show for `COc1cc(/C=C2\NC(=O)NC2=O)cc(Cl)c1OCc1cccc(F)c1`?
Pf apPOL inh: -3; mHTT-CaM PPI inh: 26

Results for CCC(C)NC(=O)N1CCN(Cc2nc3cccnc3n2-c2ccccc2)CC1 (stereo not drawn) ?
Pf apPOL inh: -3; mHTT-CaM PPI inh: 4

How did Cc1cccc(C(=O)Nc2ccc(F)cc2)c1 do in these assays?
Pf apPOL inh: -4; mHTT-CaM PPI inh: -1

What do the screens show for `CCOc1ccc(NC(=O)C2CC(=O)N(CCc3c[nH]c4ccc(F)cc34)C2)cc1` (stereo not drawn)?
Pf apPOL inh: 1; mHTT-CaM PPI inh: 16

What do the screens show for `Cc1sc2nc(C)n(Cc3ccc(C(F)(F)F)cc3)c(=O)c2c1C`?
Pf apPOL inh: -3; mHTT-CaM PPI inh: 88*

Results for O=C(Nc1ccc(N=Nc2ccccc2)cc1)c1ccc(Br)o1 ?
Pf apPOL inh: 0; mHTT-CaM PPI inh: 26

How did COC(=O)N1CCC(CNC(=O)C=Cc2cc(OC)c(OC)c(OC)c2)CC1 do in these assays?
Pf apPOL inh: -2; mHTT-CaM PPI inh: 6

Results for COc1ccc(C2=N/C(=C/c3ccc4c(c3)OCO4)C(=O)O2)cc1[N+](=O)[O-] ?
Pf apPOL inh: 0; mHTT-CaM PPI inh: -1

Results for Cc1ccc(N=C2C(=O)Nc3ccccc32)c(C)c1 ?
Pf apPOL inh: -4; mHTT-CaM PPI inh: 13

How did Nc1c(Br)cc(Cl)c2c1C(=O)c1ccccc1C2=O do in these assays?
Pf apPOL inh: 5; mHTT-CaM PPI inh: 18

What do the screens show for `O=C(Cn1ccc2ccccc21)N1CCC(COCc2ccccc2)CC1`?
Pf apPOL inh: -16; mHTT-CaM PPI inh: 58*

Results for COc1ccc(NCN2C(=O)S/C(=C\c3ccccc3OC)C2=O)cc1 ?
Pf apPOL inh: 7; mHTT-CaM PPI inh: 52*

How did COc1ccc(C)cc1NS(=O)(=O)c1ccc2[nH]c3c(c2c1)CCCC3 do in these assays?
Pf apPOL inh: -6; mHTT-CaM PPI inh: 81*

How did Cc1csc(=NC(=O)c2ccccc2)n1Cc1ccco1 do in these assays?
Pf apPOL inh: 0; mHTT-CaM PPI inh: 6

Results for COc1nn(-c2nc(-c3cccs3)cc(C(F)(F)F)n2)c(C)c1[N+](=O)[O-] ?
Pf apPOL inh: 1; mHTT-CaM PPI inh: -4

What do the screens show for `CCOC(=O)CC(=O)CSc1ccc2nnc(-c3ccccn3)n2n1`?
Pf apPOL inh: 2; mHTT-CaM PPI inh: 83*

What do the screens show for `Cc1ccc2[nH]cc(CCN3CC(C(=O)Nc4cccc(Cl)c4C)CC3=O)c2c1` (stereo not drawn)?
Pf apPOL inh: -2; mHTT-CaM PPI inh: 56*

How did CCC(=O)Nc1c(-c2cccc(OC)c2)n[nH]c1CC do in these assays?
Pf apPOL inh: 70*; mHTT-CaM PPI inh: 91*

What do the screens show for `CCOC(=O)c1sc(NC(=O)NCc2cccs2)nc1C`?
Pf apPOL inh: -5; mHTT-CaM PPI inh: -14

How did COc1cccc(NC(=O)C2CCCN(S(=O)(=O)c3ccc(Br)s3)C2)c1 (stereo not drawn) do in these assays?
Pf apPOL inh: -7; mHTT-CaM PPI inh: -8

How did NNc1ccc2c(Cl)cc(Cl)c(O)c2n1 do in these assays?
Pf apPOL inh: -5; mHTT-CaM PPI inh: 100*
